# Test results: ChEMBL document CHEMBL1961873, “Compounds: GSK PKIS; Assays: Nanosyn kinase panel” (2012)
# What was measured:
# [1] = biological target: Protein kinase C gamma type (Homo sapiens) (UniProt P05129); conditions: at 1 µM;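 also: each value is an averaged percent inhibition of the enzyme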
# [2] = biological target: T1, Protein kinase C iota type (Homo sapiens) (UniProt P41743); conditions: at 0.1 µM
# T1 sequence (whole entry): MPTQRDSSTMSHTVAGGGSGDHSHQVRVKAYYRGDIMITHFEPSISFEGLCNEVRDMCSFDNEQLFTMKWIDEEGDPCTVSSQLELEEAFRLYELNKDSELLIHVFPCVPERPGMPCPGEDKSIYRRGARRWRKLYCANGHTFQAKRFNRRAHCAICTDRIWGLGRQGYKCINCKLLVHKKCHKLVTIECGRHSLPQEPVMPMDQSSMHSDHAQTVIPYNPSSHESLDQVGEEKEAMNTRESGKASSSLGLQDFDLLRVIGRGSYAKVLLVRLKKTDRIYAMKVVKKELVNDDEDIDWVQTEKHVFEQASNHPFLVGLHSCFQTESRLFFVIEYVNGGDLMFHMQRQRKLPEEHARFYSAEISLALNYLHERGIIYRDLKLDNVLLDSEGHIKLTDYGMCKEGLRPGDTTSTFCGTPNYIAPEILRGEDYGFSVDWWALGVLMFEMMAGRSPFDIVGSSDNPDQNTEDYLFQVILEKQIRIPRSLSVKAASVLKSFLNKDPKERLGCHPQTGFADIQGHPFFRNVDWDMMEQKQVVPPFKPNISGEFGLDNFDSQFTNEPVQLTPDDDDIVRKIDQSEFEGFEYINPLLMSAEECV
# [3] = biological target: T1, Protein kinase C iota type (Homo sapiens); conditions: at 1 µM
# [4] = biological target: Protein kinase C theta type (Homo sapiens) (UniProt Q04759); conditions: at 0.1 µM
# Chain of Protein kinase C theta type (Homo sapiens) (Q04759 whole entry, looked up): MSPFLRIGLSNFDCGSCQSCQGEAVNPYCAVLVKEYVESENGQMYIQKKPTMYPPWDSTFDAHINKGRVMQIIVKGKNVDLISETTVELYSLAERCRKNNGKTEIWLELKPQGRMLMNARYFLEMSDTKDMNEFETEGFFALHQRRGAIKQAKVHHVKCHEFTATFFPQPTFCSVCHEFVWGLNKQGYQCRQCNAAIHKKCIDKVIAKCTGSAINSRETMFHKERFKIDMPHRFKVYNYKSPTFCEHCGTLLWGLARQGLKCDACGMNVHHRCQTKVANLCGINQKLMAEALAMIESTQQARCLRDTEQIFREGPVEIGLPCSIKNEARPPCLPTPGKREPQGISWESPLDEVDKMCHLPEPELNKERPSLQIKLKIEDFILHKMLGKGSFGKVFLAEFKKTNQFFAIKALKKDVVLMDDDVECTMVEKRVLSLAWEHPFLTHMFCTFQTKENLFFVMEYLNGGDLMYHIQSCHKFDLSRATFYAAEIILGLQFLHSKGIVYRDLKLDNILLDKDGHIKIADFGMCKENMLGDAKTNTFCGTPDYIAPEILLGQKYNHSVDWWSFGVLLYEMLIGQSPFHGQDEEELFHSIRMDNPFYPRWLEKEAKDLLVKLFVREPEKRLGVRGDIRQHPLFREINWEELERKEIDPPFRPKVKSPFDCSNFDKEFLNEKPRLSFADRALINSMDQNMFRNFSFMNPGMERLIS
# [5] = biological target: Protein kinase C theta type (Homo sapiens) (UniProt Q04759); conditions: at 1 µM
# [6] = biological target: Protein kinase C beta type (Homo sapiens) (UniProt P05771); conditions: at 0.1 µM
# Chain of Protein kinase C beta type (Homo sapiens) (P05771 2-671 limits assumed): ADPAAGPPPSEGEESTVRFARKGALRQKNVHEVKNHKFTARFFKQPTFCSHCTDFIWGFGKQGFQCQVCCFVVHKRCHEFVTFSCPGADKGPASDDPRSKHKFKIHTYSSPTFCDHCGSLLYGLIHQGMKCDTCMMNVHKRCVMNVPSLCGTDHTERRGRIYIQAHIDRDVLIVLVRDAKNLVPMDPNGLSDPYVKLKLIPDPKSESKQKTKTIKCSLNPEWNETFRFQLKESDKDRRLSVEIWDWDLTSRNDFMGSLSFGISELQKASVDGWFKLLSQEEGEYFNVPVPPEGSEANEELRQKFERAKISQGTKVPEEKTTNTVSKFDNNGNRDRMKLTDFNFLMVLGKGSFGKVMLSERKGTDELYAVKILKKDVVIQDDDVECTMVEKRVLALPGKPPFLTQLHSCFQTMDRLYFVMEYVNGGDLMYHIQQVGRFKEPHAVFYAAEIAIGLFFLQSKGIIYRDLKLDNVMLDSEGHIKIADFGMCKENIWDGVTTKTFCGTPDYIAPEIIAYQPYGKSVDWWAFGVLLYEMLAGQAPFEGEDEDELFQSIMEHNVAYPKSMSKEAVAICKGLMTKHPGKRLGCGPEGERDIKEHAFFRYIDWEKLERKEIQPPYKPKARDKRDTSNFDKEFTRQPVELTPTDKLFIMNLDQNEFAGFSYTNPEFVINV
# [7] = biological target: Protein kinase C beta type (Homo sapiens) (UniProt P05771); conditions: at 1 µM
# [8] = biological target: T2, Serine/threonine-protein kinase D1 (Homo sapiens) (UniProt Q15139); conditions: at 0.1 µM
# T2 sequence (whole entry): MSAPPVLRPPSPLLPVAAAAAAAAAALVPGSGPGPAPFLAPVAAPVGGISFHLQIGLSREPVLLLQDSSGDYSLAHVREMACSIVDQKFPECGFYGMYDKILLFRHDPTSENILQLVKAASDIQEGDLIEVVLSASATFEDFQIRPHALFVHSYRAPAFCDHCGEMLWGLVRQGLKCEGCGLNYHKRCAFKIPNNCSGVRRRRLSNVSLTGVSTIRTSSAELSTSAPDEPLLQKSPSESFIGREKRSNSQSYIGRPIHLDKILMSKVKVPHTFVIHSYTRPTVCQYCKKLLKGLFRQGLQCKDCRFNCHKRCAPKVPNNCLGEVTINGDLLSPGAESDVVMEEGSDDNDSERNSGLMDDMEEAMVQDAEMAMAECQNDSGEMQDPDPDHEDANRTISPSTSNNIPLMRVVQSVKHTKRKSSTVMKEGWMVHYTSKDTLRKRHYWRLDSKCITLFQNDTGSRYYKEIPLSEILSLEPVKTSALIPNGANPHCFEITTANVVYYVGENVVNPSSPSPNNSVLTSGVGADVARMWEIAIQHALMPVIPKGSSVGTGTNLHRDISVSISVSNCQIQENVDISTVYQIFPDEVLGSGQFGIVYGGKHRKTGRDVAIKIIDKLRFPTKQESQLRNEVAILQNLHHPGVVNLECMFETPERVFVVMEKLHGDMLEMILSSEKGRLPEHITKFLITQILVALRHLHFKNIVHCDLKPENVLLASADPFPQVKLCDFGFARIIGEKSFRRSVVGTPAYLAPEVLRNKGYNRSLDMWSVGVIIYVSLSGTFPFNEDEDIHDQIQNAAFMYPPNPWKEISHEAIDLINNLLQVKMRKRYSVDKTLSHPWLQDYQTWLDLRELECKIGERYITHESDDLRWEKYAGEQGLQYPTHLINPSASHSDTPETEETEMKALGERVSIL
# [9] = biological target: T2, Serine/threonine-protein kinase D1 (Homo sapiens); conditions: at 1 µM
# [10] = biological target: T3, Serine/threonine-protein kinase D2 (Homo sapiens) (UniProt Q9BZL6); conditions: at 0.1 µM
# T3 sequence (whole entry): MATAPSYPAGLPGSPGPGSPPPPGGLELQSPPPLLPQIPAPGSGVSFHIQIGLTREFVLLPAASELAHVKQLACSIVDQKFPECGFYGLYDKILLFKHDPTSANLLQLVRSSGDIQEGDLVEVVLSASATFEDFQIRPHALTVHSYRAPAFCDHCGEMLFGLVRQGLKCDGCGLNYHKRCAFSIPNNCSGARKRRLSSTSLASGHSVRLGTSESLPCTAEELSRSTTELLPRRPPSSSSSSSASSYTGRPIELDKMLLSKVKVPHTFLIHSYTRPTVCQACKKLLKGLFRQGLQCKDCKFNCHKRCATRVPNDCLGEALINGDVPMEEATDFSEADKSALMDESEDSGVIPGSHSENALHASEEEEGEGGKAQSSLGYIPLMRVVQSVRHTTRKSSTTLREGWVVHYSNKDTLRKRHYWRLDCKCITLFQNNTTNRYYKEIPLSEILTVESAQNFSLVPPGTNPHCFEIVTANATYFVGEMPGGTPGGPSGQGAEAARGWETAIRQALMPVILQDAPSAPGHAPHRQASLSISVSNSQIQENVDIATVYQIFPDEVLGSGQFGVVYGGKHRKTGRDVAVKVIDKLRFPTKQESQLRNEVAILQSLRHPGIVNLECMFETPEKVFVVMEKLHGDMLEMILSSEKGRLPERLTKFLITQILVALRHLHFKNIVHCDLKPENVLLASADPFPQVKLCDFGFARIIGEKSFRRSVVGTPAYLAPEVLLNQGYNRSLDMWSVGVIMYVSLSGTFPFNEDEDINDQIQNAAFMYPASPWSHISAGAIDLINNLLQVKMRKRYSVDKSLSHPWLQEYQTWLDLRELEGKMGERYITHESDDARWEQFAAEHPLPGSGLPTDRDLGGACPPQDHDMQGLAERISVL
# [11] = biological target: T3, Serine/threonine-protein kinase D2 (Homo sapiens); conditions: at 1 µM
# [12] = biological target: T4, Serine/threonine-protein kinase D3 (Homo sapiens) (UniProt O94806); conditions: at 0.1 µM
# T4 sequence (whole entry): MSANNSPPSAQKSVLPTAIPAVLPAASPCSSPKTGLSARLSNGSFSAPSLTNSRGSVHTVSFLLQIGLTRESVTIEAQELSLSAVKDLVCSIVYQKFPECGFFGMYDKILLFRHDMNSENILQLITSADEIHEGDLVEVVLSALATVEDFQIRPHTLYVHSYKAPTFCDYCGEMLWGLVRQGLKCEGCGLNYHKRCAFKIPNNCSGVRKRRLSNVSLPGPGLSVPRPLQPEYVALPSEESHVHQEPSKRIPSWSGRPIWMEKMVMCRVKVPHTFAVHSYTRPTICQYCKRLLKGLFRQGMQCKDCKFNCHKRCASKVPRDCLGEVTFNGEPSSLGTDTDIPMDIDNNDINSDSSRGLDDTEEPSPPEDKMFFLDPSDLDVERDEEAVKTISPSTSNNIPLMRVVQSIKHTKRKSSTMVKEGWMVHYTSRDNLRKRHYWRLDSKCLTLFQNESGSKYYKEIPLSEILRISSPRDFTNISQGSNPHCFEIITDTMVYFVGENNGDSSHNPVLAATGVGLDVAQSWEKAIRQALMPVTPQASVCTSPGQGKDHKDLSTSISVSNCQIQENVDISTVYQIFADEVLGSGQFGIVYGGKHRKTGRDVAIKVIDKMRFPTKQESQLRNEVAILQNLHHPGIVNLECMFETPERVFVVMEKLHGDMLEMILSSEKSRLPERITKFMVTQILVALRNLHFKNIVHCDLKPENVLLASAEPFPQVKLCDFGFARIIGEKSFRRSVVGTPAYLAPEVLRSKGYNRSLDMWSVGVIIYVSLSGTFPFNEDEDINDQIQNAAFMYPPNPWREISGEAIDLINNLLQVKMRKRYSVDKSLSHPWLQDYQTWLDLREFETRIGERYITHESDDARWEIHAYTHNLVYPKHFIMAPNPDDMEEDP
# [13] = biological target: T4, Serine/threonine-protein kinase D3 (Homo sapiens); conditions: at 1 µM
# [14] = biological target: T5, cGMP-dependent protein kinase 1 (Homo sapiens) (UniProt Q13976); conditions: at 0.1 µM
# T5 sequence (whole entry): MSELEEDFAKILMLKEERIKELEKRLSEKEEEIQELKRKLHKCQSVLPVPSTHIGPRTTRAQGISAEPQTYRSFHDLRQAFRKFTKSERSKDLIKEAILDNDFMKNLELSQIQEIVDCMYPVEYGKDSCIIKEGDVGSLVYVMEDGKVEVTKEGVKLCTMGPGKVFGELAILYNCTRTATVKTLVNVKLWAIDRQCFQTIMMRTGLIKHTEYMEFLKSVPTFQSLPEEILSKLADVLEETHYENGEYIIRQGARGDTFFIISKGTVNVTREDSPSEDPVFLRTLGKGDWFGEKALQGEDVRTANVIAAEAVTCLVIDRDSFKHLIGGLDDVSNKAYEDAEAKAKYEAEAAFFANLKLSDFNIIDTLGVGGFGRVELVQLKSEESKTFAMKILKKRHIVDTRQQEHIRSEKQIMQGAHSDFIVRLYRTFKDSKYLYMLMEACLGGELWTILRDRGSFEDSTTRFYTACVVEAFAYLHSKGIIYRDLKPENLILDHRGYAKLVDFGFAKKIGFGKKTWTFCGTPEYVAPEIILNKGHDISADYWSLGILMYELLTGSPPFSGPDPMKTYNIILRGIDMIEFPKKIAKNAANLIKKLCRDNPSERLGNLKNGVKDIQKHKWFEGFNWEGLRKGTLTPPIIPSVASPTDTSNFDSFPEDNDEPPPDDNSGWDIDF
# [15] = biological target: T5, cGMP-dependent protein kinase 1 (Homo sapiens); conditions: at 1 µM
# [16] = biological target: T6, cGMP-dependent protein kinase 2 (Homo sapiens) (UniProt Q13237); conditions: at 0.1 µM
# T6 sequence (whole entry): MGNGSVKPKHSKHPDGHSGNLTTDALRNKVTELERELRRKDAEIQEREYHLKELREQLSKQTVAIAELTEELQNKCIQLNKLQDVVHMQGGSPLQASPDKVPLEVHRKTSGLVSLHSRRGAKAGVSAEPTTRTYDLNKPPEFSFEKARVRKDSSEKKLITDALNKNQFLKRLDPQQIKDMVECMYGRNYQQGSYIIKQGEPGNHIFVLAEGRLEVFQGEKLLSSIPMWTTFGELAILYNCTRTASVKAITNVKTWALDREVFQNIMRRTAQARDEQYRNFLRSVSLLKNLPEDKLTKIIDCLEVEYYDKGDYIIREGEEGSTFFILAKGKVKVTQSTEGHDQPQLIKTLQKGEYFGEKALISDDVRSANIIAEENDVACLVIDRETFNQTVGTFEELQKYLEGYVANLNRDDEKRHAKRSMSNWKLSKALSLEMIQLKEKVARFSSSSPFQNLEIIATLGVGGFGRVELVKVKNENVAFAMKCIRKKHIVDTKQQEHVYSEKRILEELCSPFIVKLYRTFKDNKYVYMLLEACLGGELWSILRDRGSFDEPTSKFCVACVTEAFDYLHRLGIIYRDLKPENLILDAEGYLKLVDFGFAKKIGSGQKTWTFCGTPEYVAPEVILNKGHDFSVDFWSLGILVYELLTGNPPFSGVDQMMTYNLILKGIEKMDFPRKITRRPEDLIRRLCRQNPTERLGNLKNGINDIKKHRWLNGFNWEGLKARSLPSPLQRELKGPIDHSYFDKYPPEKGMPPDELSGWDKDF
# [17] = biological target: T6, cGMP-dependent protein kinase 2 (Homo sapiens); conditions: at 1 µM
# [18] = biological target: T7, cAMP-dependent protein kinase catalytic subunit PRKX (Homo sapiens) (UniProt P51817); conditions: at 0.1 µM
# T7 sequence (whole entry): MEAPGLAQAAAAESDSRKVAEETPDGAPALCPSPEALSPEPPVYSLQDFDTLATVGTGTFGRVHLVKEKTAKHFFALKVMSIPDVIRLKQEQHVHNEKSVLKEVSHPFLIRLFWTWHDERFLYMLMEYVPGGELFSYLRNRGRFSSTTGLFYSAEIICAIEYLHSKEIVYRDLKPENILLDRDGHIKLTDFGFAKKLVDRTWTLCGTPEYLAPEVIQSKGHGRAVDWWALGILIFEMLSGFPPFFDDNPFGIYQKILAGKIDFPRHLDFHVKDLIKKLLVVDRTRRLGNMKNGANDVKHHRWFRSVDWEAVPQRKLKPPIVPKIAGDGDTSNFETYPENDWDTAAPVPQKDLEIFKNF
# [19] = biological target: T7, cAMP-dependent protein kinase catalytic subunit PRKX (Homo sapiens); conditions: at 1 µM
# [20] = biological target: Rho-associated protein kinase 1 (Homo sapiens) (UniProt Q13464); conditions: at 0.1 µM;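 also: values are mean percent inhibition of ROCK1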
# Chain of Rho-associated protein kinase 1 (Homo sapiens) (Q13464 2-1354 limits assumed): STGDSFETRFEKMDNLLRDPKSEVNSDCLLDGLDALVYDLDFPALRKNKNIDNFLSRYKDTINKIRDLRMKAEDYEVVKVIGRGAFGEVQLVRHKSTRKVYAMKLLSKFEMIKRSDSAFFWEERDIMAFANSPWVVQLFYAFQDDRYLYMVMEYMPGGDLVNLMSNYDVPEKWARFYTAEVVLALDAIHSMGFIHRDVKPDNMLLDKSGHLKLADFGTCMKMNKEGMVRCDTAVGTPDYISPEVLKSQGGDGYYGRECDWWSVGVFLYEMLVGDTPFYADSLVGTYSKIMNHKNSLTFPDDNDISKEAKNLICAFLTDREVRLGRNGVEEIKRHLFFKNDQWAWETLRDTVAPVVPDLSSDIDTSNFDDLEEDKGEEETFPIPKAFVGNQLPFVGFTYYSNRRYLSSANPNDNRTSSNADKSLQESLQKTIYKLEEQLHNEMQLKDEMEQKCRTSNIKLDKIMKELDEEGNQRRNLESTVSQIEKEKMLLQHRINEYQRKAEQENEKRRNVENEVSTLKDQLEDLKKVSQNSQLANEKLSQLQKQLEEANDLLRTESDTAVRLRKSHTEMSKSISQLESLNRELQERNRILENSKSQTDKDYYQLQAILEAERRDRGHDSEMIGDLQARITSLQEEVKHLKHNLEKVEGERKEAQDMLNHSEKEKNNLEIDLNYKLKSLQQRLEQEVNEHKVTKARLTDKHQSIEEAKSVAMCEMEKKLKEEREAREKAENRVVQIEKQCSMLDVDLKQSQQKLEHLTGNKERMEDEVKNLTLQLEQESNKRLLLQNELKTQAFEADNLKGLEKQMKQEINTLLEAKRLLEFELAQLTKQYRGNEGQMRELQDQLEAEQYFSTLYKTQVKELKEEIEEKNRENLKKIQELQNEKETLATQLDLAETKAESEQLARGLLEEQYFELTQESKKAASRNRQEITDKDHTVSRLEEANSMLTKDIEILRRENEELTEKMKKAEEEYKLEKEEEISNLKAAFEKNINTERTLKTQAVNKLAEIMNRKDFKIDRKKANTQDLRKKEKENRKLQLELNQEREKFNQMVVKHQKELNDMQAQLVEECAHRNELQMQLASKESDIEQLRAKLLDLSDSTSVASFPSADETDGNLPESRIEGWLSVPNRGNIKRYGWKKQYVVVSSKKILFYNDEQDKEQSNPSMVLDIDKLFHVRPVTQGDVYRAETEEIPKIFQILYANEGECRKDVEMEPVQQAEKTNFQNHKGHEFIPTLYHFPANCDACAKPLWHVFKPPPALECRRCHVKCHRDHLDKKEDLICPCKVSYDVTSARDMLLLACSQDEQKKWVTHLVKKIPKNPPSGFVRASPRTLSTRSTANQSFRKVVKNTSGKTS
SMILES,inhibition [1],inhibition [2],inhibition [3],inhibition [4],inhibition [5],inhibition [6],inhibition [7],inhibition [8],inhibition [9],inhibition [10],inhibition [11],inhibition [12],inhibition [13],inhibition [14],inhibition [15],inhibition [16],inhibition [17],inhibition [18],inhibition [19],inhibition [20]
COc1ccc(-c2coc3ncnc(N)c23)cc1,3.98%,1.44%,3.36%,1.7%,1.28%,1.62%,2.4%,4.27%,6.99%,4.87%,6.47%,4.56%,7.56%,2.84%,3.68%,2.51%,3.93%,1.76%,1.11%,3.01%
COc1cccc(-n2ncc3c(N/N=C/c4cccc(F)c4)ncnc32)c1,1.92%,1.95%,1.9%,0.55%,2.23%,1.7%,3.14%,-1.15%,0.28%,-1.06%,-1.18%,-0.44%,-0.79%,2.15%,3.23%,2.4%,3.95%,1.69%,2.08%,0.34%
Fc1cccc(COc2ccc(Nc3ncnc4sc(-c5cccs5)cc34)cc2Cl)c1,2.13%,0.71%,1.19%,0.32%,0.01%,-0.19%,0.44%,0.09%,0.23%,-1.32%,-1.2%,-0.65%,-0.35%,1.57%,1.96%,0.03%,0.73%,0.64%,0.87%,1.73%
